Our source for the growth values is PubChem BioAssay (NCI).

Common to all, as to assay: NCI-60 one-dose screen, 48 h (100 = growth as untreated, 0 = no growth, -100 = all killed)
One assay deals with HCT-15 colon. Conditions: 10 µM unless noted.
The subject of a further assay is HT29 colon. The note with it: 10 µM unless noted.
The subject of the next assay is SNB-75 CNS. The note with it: 10 µM unless noted.
In a further assay the test system is SNB-19 CNS. Conditions: 10 µM unless noted.
The test system of a further assay is PC-3 prostate. The note with it: 10 µM unless noted.
The next assay concerns SK-MEL-5 melanoma. Conditions: 10 µM unless noted.
Another assay concerns UACC-62 melanoma. The note with it: 10 µM unless noted.
A further assay concerns LOX IMVI melanoma. Conditions: 10 µM unless noted.
The next assay relates to SK-MEL-28 melanoma. The note with it: 10 µM unless noted.
Another assay deals with SK-MEL-2 melanoma. The note with it: 10 µM.
The subject of another assay is EKVX NSCLC. The note with it: 10 µM unless noted.
The test system of another assay is SN12C renal. Conditions: 10 µM unless noted.
A further assay deals with UO-31 renal. Conditions: 10 µM unless noted.
The next assay deals with TK-10 renal. Conditions: 10 µM unless noted.
The next assay has as its system ACHN renal. The note with it: 10 µM unless noted.
For another assay, the system named is A498 renal. Conditions: 10 µM unless noted.
Another assay concerns CCRF-CEM leukemia. The note with it: 10 µM unless noted.
For the next assay, the system named is MOLT-4 leukemia. Conditions: 10 µM unless noted.
The next assay concerns CAKI-1 renal. The note with it: 10 µM unless noted.
For the next assay, the system named is U251 CNS. Conditions: 10 µM unless noted.

About 83,000 compounds went through this panel and 20% of them were active in at least one assay; those are over-represented in the sample as a whole.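 Assay: single dose, 48 h. Readout: percent growth (0 = no net growth; negative = cell death). Active: <10.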 Unmarked numbers belong to inactive results. Active and inactive are the calls of the source.

For `CC(=O)OCCC/C(=C\c1ccc2ccccc2c1)[N+](=O)[O-]`, the growth with HCT-15 colon was -69.4% (active); with HT29 colon, -29.8% (active); with SNB-75 CNS it was -88.9% (active); in the assay with SNB-19 CNS, -39.5% (active); in the assay with PC-3 prostate, -96.8% (active); with SK-MEL-5 melanoma, -94% (active). In addition, the growth is -75.5% (active) in the assay with UACC-62 melanoma; -83.3% (active) in the assay on LOX IMVI melanoma; -91.1% (active) with SK-MEL-28 melanoma; -68.5% (active) with SK-MEL-2 melanoma; 42.1% in the assay on EKVX NSCLC; -66.4% (active) in the assay on SN12C renal. Besides, the growth in the assay with UO-31 renal was -99.8% (active); with TK-10 renal, -64.4% (active); in the assay with ACHN renal, -92.6% (active); in the assay on A498 renal, -22.4% (active); in the assay with CCRF-CEM leukemia it was -49.4% (active); with MOLT-4 leukemia, -26.1% (active).
As to `O=S1(=O)OC(c2ccc(O)c(Cl)c2)(c2ccc(O)c(Cl)c2)c2ccccc21`, the growth in the assay on HCT-15 colon was 102%; in the assay on HT29 colon, 123%; in the assay with SNB-75 CNS, 78.4%; with SNB-19 CNS, 103%; with PC-3 prostate, 77.8%; in the assay on SK-MEL-5 melanoma, 95.9%. Moreover, the growth with UACC-62 melanoma is 99.5%; in the assay with LOX IMVI melanoma, 100%; with SK-MEL-28 melanoma, 114%; in the assay with EKVX NSCLC it was 112%; in the assay with SN12C renal it was 97%; in the assay with UO-31 renal it was 66.2%. In addition, the growth is 100% in the assay on TK-10 renal; 96.9% in the assay on ACHN renal; 90.2% in the assay with CAKI-1 renal; 90.3% in the assay on A498 renal; 102% in the assay on CCRF-CEM leukemia; 109% in the assay with MOLT-4 leukemia.
Regarding `O=C(Cn1ccc2ccccc21)Nc1ccc(-c2nc3ccccc3s2)cc1`, the growth was 110% with HCT-15 colon; 115% in the assay with HT29 colon; 93.8% in the assay with SNB-75 CNS; 98.6% with SNB-19 CNS; 97.6% in the assay on U251 CNS; 98% in the assay with PC-3 prostate. Besides, the growth in the assay with SK-MEL-5 melanoma is 98.6%; in the assay with UACC-62 melanoma, 95%; in the assay on LOX IMVI melanoma, 91.3%; in the assay with SK-MEL-28 melanoma, 114%; with EKVX NSCLC, 107%; with SN12C renal, 101%. Moreover, the growth is 104% with TK-10 renal; 100% with CAKI-1 renal; 99.1% in the assay on A498 renal; 97% with CCRF-CEM leukemia; 94.5% in the assay on MOLT-4 leukemia.
`COC(=O)CC[C@@H](C)[C@H]1CC[C@H]2C3CC[C@@H]4C[C@@H]5CC[C@]4(C)[C@@]3(O5)[C@H](Br)[C@@H](Br)[C@]12C` (stereo not given in full): the growth in the assay on HCT-15 colon is 97.3%; with HT29 colon, 81.6%; in the assay on SNB-75 CNS, 84.3%; in the assay with SNB-19 CNS, 106%; in the assay with PC-3 prostate it was 77.9%; with SK-MEL-5 melanoma, 99.3%. In addition, the growth is 86.3% with UACC-62 melanoma; 97.1% with LOX IMVI melanoma; 105% in the assay on SK-MEL-28 melanoma; 93% with SK-MEL-2 melanoma; 84.8% with EKVX NSCLC; 98.1% in the assay with SN12C renal. Besides, the growth was 93.7% in the assay with UO-31 renal; 97.7% with TK-10 renal; 96.8% with ACHN renal; 80.3% in the assay on CAKI-1 renal; 95.6% in the assay with CCRF-CEM leukemia; 76% in the assay on MOLT-4 leukemia.
For the compound `COc1cc(N2CCC(N(C)C)CC2)ccc1Nc1ncc(Cl)c(Nc2ccccc2P(C)(C)=O)n1`, the growth with HCT-15 colon is 7.34% (active); in the assay with HT29 colon it was -4.74% (active); with SNB-75 CNS it was -82.5% (active); in the assay on SNB-19 CNS, 14.9%; in the assay with PC-3 prostate, 26%; with SK-MEL-5 melanoma it was 16.5%. Further, the growth in the assay with UACC-62 melanoma is 16%; in the assay on LOX IMVI melanoma, -60.3% (active); with SK-MEL-28 melanoma it was 49.4%; in the assay on EKVX NSCLC, 20%; in the assay with SN12C renal, 1.55% (active); in the assay on UO-31 renal, -81.2% (active). Moreover, the growth is -43.9% (active) with TK-10 renal; 1.69% (active) with ACHN renal; -60.9% (active) in the assay with CAKI-1 renal; -70% (active) in the assay with A498 renal; 10.4% in the assay on CCRF-CEM leukemia; 13.4% in the assay on MOLT-4 leukemia.
For the compound `O=C(Nc1cnn2ccc(N3CCC[C@@H]3c3cc(F)ccc3F)nc12)N1CC[C@H](O)C1`, the growth is 92.6% in the assay with HCT-15 colon; 74.1% with HT29 colon; 29.1% in the assay on SNB-75 CNS; 92% in the assay on SNB-19 CNS; 89.4% with PC-3 prostate; 97.8% with SK-MEL-5 melanoma. The growth in the assay on UACC-62 melanoma was 99%; with LOX IMVI melanoma, 80.1%; in the assay with SK-MEL-28 melanoma, 109%; in the assay with EKVX NSCLC, 99.5%; in the assay with SN12C renal, 81.1%; in the assay on UO-31 renal, 82.8%. The growth was 99.8% in the assay with TK-10 renal; 103% with ACHN renal; 88.3% in the assay on CAKI-1 renal; 95.5% with CCRF-CEM leukemia; 96.8% with MOLT-4 leukemia.
Take `Cc1ccc(N=C2CSc3nnc(-c4csc5c4CCCC5)n3N2)cc1`: the growth was 22.9% with HCT-15 colon; 7.38% (active) with HT29 colon; 56.9% in the assay with SNB-75 CNS; 35.7% in the assay on SNB-19 CNS; 27.9% in the assay with PC-3 prostate; 19% with SK-MEL-5 melanoma. For the same compound, the growth in the assay with UACC-62 melanoma was 40.2%; in the assay with LOX IMVI melanoma, 46.3%; with SK-MEL-28 melanoma it was 63.2%; in the assay on SK-MEL-2 melanoma, 61.6%; in the assay with EKVX NSCLC it was 41.9%; in the assay on SN12C renal, 48.5%. In addition, the growth in the assay with TK-10 renal was 78.9%; with ACHN renal, 52%; in the assay with CCRF-CEM leukemia, 16.8%; with MOLT-4 leukemia it was 23.2%.
For the compound `CC1=CC2c3oc(-c4ccccc4)c(C(=O)c4ccccc4)c3CNC2C=C1` (stereo not given), the growth in the assay on HCT-15 colon is 97.2%; in the assay with HT29 colon, 84.2%; with SNB-75 CNS it was 79.7%; in the assay with SNB-19 CNS, 91.6%; in the assay with PC-3 prostate, 94%; in the assay with SK-MEL-5 melanoma it was 103%. In addition, the growth is 87.9% in the assay with UACC-62 melanoma; 86.2% with LOX IMVI melanoma; 111% in the assay with SK-MEL-28 melanoma; 107% in the assay on EKVX NSCLC; 88.5% in the assay with SN12C renal; 72.2% in the assay with UO-31 renal. The growth in the assay with TK-10 renal was 96%; with ACHN renal it was 87.4%; in the assay on CAKI-1 renal it was 94.8%; in the assay with A498 renal it was 100%; with CCRF-CEM leukemia, 76.1%; with MOLT-4 leukemia, 101%.
